NPSR antagonist – qHTS Assay for Antagonists of the Neuropeptide S Receptor: cAMP Signal Transduction | Q6W5P4 | CHO-NPSR cells, cAMP TR-FRET, antagonist mode | Potency, µM (highest dose often 38.3 µM), for the others: top-dose activity change, negative = inhibition, usual class: inhibitors | 1% of 220,000 active | AID 1461, 2008; note: nearly all actives have a fitted effect of over 50% in size
B2AR arrestin – qHTS assay of beta-arrestin-biased ligands of beta2-adrenergic receptor; beta-arrestin recruitment to beta2AR, cell-based reporter; 0.02% of 330,000 active; Potency, µM (top dose mostly 46.1 µM), without a hit: at the top dose activation, hits mostly activators;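 note: 0% = DMSO controls and full agonism = EC100 isoproterenol or metaproterenol; nearly all actives have a fitted effect of over 65% in size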
VP16 counter – VP16 counterscreen qHTS for inhibitors of ROR gamma transcriptional activity. AID 2546, 2010. Drosophila S2 Gal4-VP16 UAS-luciferase, luminescence, 20 h. 3.5% of 310,000 active. Potency, µM (highest dose often 53.6 µM), without a hit: at the highest dose activity, negative = inhibition, actives largely listed as inhibitors;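 note: Gal4-VP16 expression switched on by copper sulfate through the metallothionein promoter; nearly all actives have a fitted effect of over 50% in size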
RORg inh – qHTS for inhibitors of ROR gamma transcriptional activity; AID 2551, 2010; Nuclear receptor ROR-gamma (Mus musculus), P51450; Potency, µM (series often up to 53.6 µM), inactives show top-dose activity change, negative = inhibition, hits mostly inhibitors; 5.4% of 310,000 active; Drosophila S2 Gal4-RORgamma UAS-luciferase reporter, 20 h; note: nearly all actives have a fitted effect of over 60% in size
Target sequence (P51450 whole entry, looked up, the tested form may be a part): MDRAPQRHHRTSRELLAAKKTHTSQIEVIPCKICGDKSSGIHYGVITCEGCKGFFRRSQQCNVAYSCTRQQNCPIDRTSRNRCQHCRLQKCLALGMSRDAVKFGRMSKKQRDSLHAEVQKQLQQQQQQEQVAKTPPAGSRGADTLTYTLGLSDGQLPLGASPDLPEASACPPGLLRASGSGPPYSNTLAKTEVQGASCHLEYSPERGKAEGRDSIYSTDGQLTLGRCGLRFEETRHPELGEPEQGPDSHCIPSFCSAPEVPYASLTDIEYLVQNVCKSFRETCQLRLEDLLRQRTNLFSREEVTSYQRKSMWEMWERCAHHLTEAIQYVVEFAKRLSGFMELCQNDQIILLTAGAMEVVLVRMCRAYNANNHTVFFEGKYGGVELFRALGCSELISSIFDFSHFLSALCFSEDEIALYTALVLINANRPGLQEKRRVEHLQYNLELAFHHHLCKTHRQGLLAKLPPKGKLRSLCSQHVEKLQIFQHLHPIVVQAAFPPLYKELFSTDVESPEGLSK
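Luminescence from a UAS-regulated Photinus luciferase reporter in stably transfected Drosophila Schneider cells is measured; decreased signal marks ROR gamma inhibition. Fusion expression is induced by 700 uM copper sulfate for 20 hr.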
The depositor's hits bear a star; ? = inconclusive; . = not tested or not shown; [ ] = dose if it differs, or a comment. Only some compounds are listed: those with a hit (about 5.7% of all), similar ones and a draw of the others. Calls come from the whole dose curve; as a rule, active = well fitted curve in the direction sought with a large enough effect; inconclusive = small, poorly fitted or top-dose-only effect, or another doubt; inactive = no such curve, though single readings can be large; an effect the other way counts as inactive or inconclusive. Unless noted, % is set by controls: 0 for no effect and ±100 for the full control effect; potency is the fitted concentration of half-maximal effect.

SMILES	NPSR antagonist	B2AR arrestin	VP16 counter	RORg inh
COc1ccc(NC(=O)Cc2csc(NC(=O)Nc3ccccc3OC)n2)c(OC)c1	.	0.4%	.	.
O=C(N/N=C/C=C\c1ccc([N+](=O)[O-])cc1)c1cccnc1	14.6%	-0.9%	?	5.62µM*
Cc1cccc(Nc2nc(-c3ccccn3)cs2)n1	-27.2%[46.1 µM]	0.2%	2.51µM*	1.58µM*
Cc1cccc(NC(=S)NCc2cccs2)c1	-22.6%	2.4%	?	6.31µM*
COc1ccc(-c2nnc(NC(=O)c3ccccc3C)o2)cc1	7.2%	-0.2%	0.794µM*	0.631µM*
Cc1ccc(S(=O)(=O)N(CC(=O)Nc2ccc(Cl)cc2)C(=O)N2CCN(C)CC2)cc1	.	0.3%	.	.
COc1ccc(C(C)=O)cc1CSc1nnc(-c2ccc(Cl)cc2)n1-c1ccccc1	?	-0.2%	15.8µM*	?
O=c1[nH][nH]c(C(F)(F)F)c1C=Nc1ccccc1	-1.0%[46.1 µM]	-0.4%	-6.1%	-11.0%
CCOC(=O)c1ccc(NC(=S)NN2CCOCC2)cc1	14.7%	-0.3%	?	?
Cc1cc(C)n(-c2nc3ccccc3c(=O)n2OCC#N)n1	.	7.7%	1µM*	0.501µM*
Cc1cc(C)c(C(=O)/C=C/c2cccc3ccccc23)c(=O)[nH]1	-0.1%	-0.4%	12.6µM*	?
Cc1[nH]n(-c2ccccc2)c(=O)c1/C=N/N1C(=O)c2cccc3cccc(c23)C1=O	50.3%	-0.5%	?	7.08µM*
COc1cc([N+](=O)[O-])ccc1NC(=O)N1CCCCCC1	.	-0.3%	?	12.6µM*
Cc1nc(N2CCOCC2)c2cc(-c3ccccc3)sc2n1	-26.8%[46.1 µM]	-1.2%	-2.5%	9.7%
C=C1C2CC[C@@]3(C)C(c4ccoc4)OC(=O)C[C@@]13OC1CC(=O)C(C)(C)C(CC(=O)OC)[C@]12C (stereo partly specified)	.	.	3.6%	-14.2%
CC(C)N(Cc1nc(COc2ccccc2)no1)Cc1nccn1C	8.7%	-0.9%	22.6%	?
Cc1cccc(NC(=S)N=Nc2c(O)[nH]c3ccccc23)c1	-33.5%	-0.4%	3.55µM*	1.41µM*
COc1ccc(C(=O)/C=C2\Sc3ccccc3N2C)cc1	-44.0%	-0.2%	?	?
O=C(O)CCC(=O)c1ccc2c(c1)OCCO2	1.2%[46.1 µM]	0.1%	-2.9%	-10.8%
N#C/C(=C\c1ccc(N2CCOCC2)c([N+](=O)[O-])c1)c1nc2ccccc2[nH]1	-8.6%	-1.3%	?	?
C=C[C@H]1CCC=C2C(=O)CCC[C@@H]21	.	.	-6.0%	-40.3%
Cc1onc(-c2ccccc2)c1C(=O)N/N=C/c1cc(Br)c(Br)o1	-33.3%	0.5%	10µM*	7.08µM*
CC1CCN(CCNC(=S)Nc2ccc(Cl)cc2)CC1	-4.3%	-0.5%	?	?
CN1CCCCCC1C(=O)N1CCC(N2CCC(C(=O)N3CCOCC3)CC2)CC1 (stereo unspecified)	-14.9%	0.0%	-4.7%	-12.1%
Cc1sc2ncnc(N3CCC(C)CC3)c2c1C	-22.4%[46.1 µM]	0.4%	-4.1%	?
SMILES	NPSR antagonist	B2AR arrestin	VP16 counter	RORg inh
Cc1ccccc1-c1nccc(NCCN2CCOCC2)n1	.	.	5.4%	1.7%
Cc1cc2c(c(=O)o1)C(c1cccs1)C(C#N)=C(N)O2 (stereo unspecified)	-9.4%	-0.7%	?	14.1µM*
NNC(=S)NC1CCCCC1	10.9%	?	7.08µM*	2.82µM*
Cc1ccc(NC(=S)N(Cc2ccccc2)Cc2cccs2)c(C)c1	-39.8%	0.0%	?	7.08µM*
Cc1cc(C)cc(NC(=S)Nc2ccc(Cl)c(Cl)c2)c1	-45.1%	0.0%	?	10µM*
COc1cccc(NC(=S)NCc2cccs2)c1	5.8%	-0.5%	?	10µM*
CCCn1c(/C=C/c2cc[n+](C)cc2)nc2ccccc21	.	-0.5%	10.9%	-22.8%
CC1SC(=S)N(c2ccc(N(C)C)cc2)C1=O (stereo unspecified)	.	4.7%	12.6µM*	11.2µM*
Cc1ccc(-n2c([C@@H]3C[C@H]3c3ccccc3)n[nH]c2=S)cc1	-0.8%	-0.2%	?	2.82µM*
CCOC(=O)Cc1cc(=O)n2[nH]cc(-c3ccc(Cl)cc3)c2n1	39.9%	-0.6%	?	11.2µM*
COC(=O)c1ccc2nc(-c3cccc(N)c3)cn2c1	13.0%	-0.3%	7.94µM*	6.31µM*
CCOC(=O)c1cn[nH]c1NC(=S)Nc1ccc(Cl)cc1	-16.1%	-0.3%	?	2.82µM*
O=S(=O)(c1ccccc1)N1CCN(S(=O)(=O)c2ccccc2)C1	14.6%[46.1 µM]	-0.9%	9.1%	5.0%
CC(C)Sc1nc2ccccc2n1CC(=O)O	-27.9%	-0.4%	-4.7%	32.5%
Cc1ccc(N=N/C(=C\O)C(=O)c2ccncc2)cc1	10µM*	0.2%	-9.2%	-1.1%
CCCCc1c(C)nn(-c2nnc3c4ccccc4n(C)c3n2)c1C	-20.4%[46.1 µM]	0.2%	7.08µM*	0.794µM*
CCc1ccc2oc(-c3cc(N)ccc3Cl)nc2c1	-19.9%[46.1 µM]	-0.2%	10µM*	?
C[C@H]1C[C@]2(O[C@@H]2C)C(=O)O[C@@H]2CCN(C)C/C=C(/COC(=O)[C@]1(C)O)C2=O	.	.	5.8%	12.9%
CC1CCN(C(=S)Nc2ccc(SC(F)F)cc2)CC1	-14.5%	-0.3%	11.2µM*	7.94µM*
Cc1ccc(C(=O)Nc2cccc3ccccc23)cc1	.	0.5%	-6.0%	0.4%
COc1ccc(CNC(=O)c2ccccc2NC(=O)C2=CSCCO2)c(OC)c1	.	0.5%	-7.6%	15.7%
O=C(O)c1ccc(N/N=C/c2ccc(-c3ccccc3Cl)o2)cc1	?	-0.7%	?	?
C=CCn1c(C)cc(C2=NNC(=NCc3ccccc3)SC2)c1C	-52.3%	-1.1%	-5.1%[10 µM]	23.5%
CC[C@H](C)[C@H](NC(=O)[C@H](Cc1ccc(O)cc1)NC(=O)CNC(=O)[C@@H]1CCCN1C(=O)[C@H](CC(=O)O)NC(=O)[C@@H](N)CS)C(=O)NCC(=O)N[C@@H](CO)C(=O)N[C@@H](CCCN=C(N)N)C(N)=O	.	.	0.5%	0.5%
CCSc1nc2ccccc2n1C(=O)/C=C\c1ccc(OC)c(OC)c1	?	-0.3%	10µM*	10µM*
SMILES	NPSR antagonist	B2AR arrestin	VP16 counter	RORg inh
CCCCOc1ccc(-c2c(C#N)c(N)[nH]c(=S)c2C#N)cc1	-22.0%	3.0%	-4.6%	?
Cc1cc(C)nc(S/C=C/C(=O)c2ccccc2F)n1	?	?	10µM*	7.94µM*
O=C(CCCc1nc(-c2ccccc2)no1)NCc1cccnc1	-9.7%[46.1 µM]	-1.0%	5.62µM*	?
O=C(NCc1ccccc1)C1CCCC1	.	5.4%	5.0%	1.3%
CN(C)c1ccc(-c2nc3ccccn3c2/N=C/c2ccc(Br)cc2)cc1	10µM*	-0.4%	8.91µM*	7.08µM*
CCC(=O)Nc1nc2ccccc2n1Cc1ccccc1	-2.3%[46.1 µM]	0.4%	2.24µM*	0.708µM*
COc1ccc(/C=N/NC(=O)c2c([N+](=O)[O-])c(C)nn2C)cc1	25.7%	-1.1%	-18.8%	-25.8%

Bioassay records: PubChem, National Center for Advancing Translational Sciences (NCATS)
